Results taken from PubChem BioAssay AID743480 (Broad Institute, 2014).
The other results are listed elsewhere or left out. Active and inactive are the calls of the source.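 The calls were made as follows: active = compounds whose fitted half-maximal signal-loss concentration is at most twice their highest valid dose; inconclusive = flat curve with 30 to 70% signal loss, or poor fit; inactive = the rest.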

Experiment: HepG2 viability loss by ATP level – cell-based, CellTiter-Glo luminescence, cherry-pick, set 4, cytotoxicity control, dose response (AID 743480)
Conditions: 72 h; series mostly up to 26 µM

**Q.** With `CC[C@H]1OC(=O)[C@H](C)[C@@H](O[C@H]2C[C@@](C)(OC)[C@@H](O)[C@H](C)O2)[C@H](C)[C@@H](O[C@@H]2O[C@H](C)C[C@H](N(C)C)[C@H]2O)[C@](C)(O)C[C@@H](C)[C@@H]2N[C@@H](COCCOC)O[C@H]([C@H]2C)[C@]1(C)O` as the compound, how does the outcome read?
**A.** inactive

**Q.** With `COc1ccc(Cn2c(-c3ccc(Cl)cc3)c[n+]3ccccc23)cc1` as the compound, how does the outcome read?
**A.** inactive

**Q.** Which outcome does the source give for `C=CCNC(=O)c1ccccc1NC(=O)c1ccc(Cl)c(S(=O)(=O)Nc2cccc(C)c2C)c1` here?
**A.** inactive
